# Assay results reported in the supplement of paper PMC8728848.
# The full list was thinned out, with the strongest signals kept by preference.
# Experiments:
# Test in all cases: glycan array binding signal (z-score within array); higher = stronger binding
# Details in all cases: glycan notation: IUPAC condensed, linker removed
# [1] = target: Fuc(a1-2)Gal(b1-3)GalNAc(b1-3)Gal(b1-4)Glc
# In short: (§1)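 Glycan array data came from 3228 arrays in the Consortium for Functional Glycomics database, and only arrays with an available protein sequence were kept. Glycan names were put into IUPAC-condensed notation, and columns mapping to the same glycan were averaged. The binding signal is a within-array Z-score, averaged across arrays of one protein sequence run at different concentrations or buffers and across linkers. A negative Z-score can be read as non-binding.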
# [2] = target: Fuc(a1-2)Gal(b1-3)GlcNAc(b1-3)Gal(b1-4)Glc
# In short: as §1
# Fuc(a1-2)Gal(b1-4)GlcNAc = target: Fuc(a1-2)Gal(b1-4)GlcNAc
# In short: as §1
# Gal(a1-3)Gal(b1-4)Glc = target: Gal(a1-3)Gal(b1-4)Glc
# In short: as §1
# [3] = target: Gal(b1-3)GalNAc(b1-3)Gal(b1-4)Glc
# In short: as §1
# [4] = target: Gal(b1-3)[Fuc(a1-4)]GlcNAc(b1-3)Gal(b1-4)GlcNAc
# In short: as §1
# [5] = target: Gal(b1-3)[Neu5Ac(a2-6)]GalNAc
# In short: as §1
# [6] = target: Gal(b1-3)[Neu5Ac(a2-6)]GlcNAc(a1-4)Gal(b1-4)Glc
# In short: as §1
# [7] = target: Gal(b1-3)[Neu5Ac(a2-6)]GlcNAc(b1-6)Gal(b1-4)Glc
# In short: as §1
# [8] = target: Gal(b1-3)[Neu5Ac(b2-6)]GalNAc
# In short: as §1
# [9] = target: Gal(b1-4)GlcNAc(b1-3)Gal(b1-4)Glc
# In short: as §1
# [10] = target: Gal(b1-4)GlcNAc(b1-6)GalNAc
# In short: as §1
# Gal3S(b1-4)Glc = target: Gal3S(b1-4)Glc
# In short: as §1
# Gal4S(b1-4)GlcNAc = target: Gal4S(b1-4)GlcNAc
# In short: as §1
# GalNAc(a1-3)Gal = target: GalNAc(a1-3)Gal
# In short: as §1
# [11] = target: GlcNAc(b1-2)Gal(b1-3)GlcNAc
# In short: as §1
# [12] = target: Man(a1-2)Man(a1-3)[Man(a1-6)]Man(a1-6)[Man(a1-2)Man(a1-3)]Man(b1-4)GlcNAc(b1-4)GlcNAc
# In short: as §1
# [13] = target: Man(a1-3)[Man(a1-6)]Man(a1-6)[Man(a1-2)Man(a1-3)]Man(b1-4)GlcNAc(b1-4)GlcNAc
# In short: as §1
# [14] = target: Man(a1-3)[Man(a1-6)]Man(b1-4)GlcNAc(b1-4)GlcNAc
# In short: as §1
# [15] = target: Neu5Ac(a2-3)Gal(b1-4)GlcNAc6S
# In short: as §1
# [16] = target: Neu5Ac(a2-3)Gal6S(b1-4)GlcNAc
# In short: as §1
# [17] = target: Neu5Ac(a2-8)Neu5Ac(a2-8)Neu5Ac(a2-8)Neu5Ac(a2-3)[GalNAc(b1-4)]Gal(b1-4)Glc
# In short: as §1
binder,measurement,setting,value
T7P4 (Tuber borchii) (protein) GSHIGPYMSFYASSEDVRTIEEGGRTWLVGRARRADGSWQDIKLDLDNIIGNRDGHLTWGEQNFTQSASDIRFNFEGSNVPVLRAKLRNAAGGEQESDLNLGERLTNNNGDLVFN,glycan array binding signal (z-score),[1],6.04
same,glycan array binding signal (z-score),[2],5.88
same,glycan array binding signal (z-score),Fuc(a1-2)Gal(b1-4)GlcNAc,-0.207
same,glycan array binding signal (z-score),Gal(a1-3)Gal(b1-4)Glc,-0.222
same,glycan array binding signal (z-score),[3],5.7
same,glycan array binding signal (z-score),[4],-0.207
same,glycan array binding signal (z-score),[5],-0.213
same,glycan array binding signal (z-score),[6],5.89
same,glycan array binding signal (z-score),[7],5.74
same,glycan array binding signal (z-score),[8],-0.16
same,glycan array binding signal (z-score),[9],2.77
same,glycan array binding signal (z-score),[10],-0.221
same,glycan array binding signal (z-score),Gal3S(b1-4)Glc,-0.008
same,glycan array binding signal (z-score),Gal4S(b1-4)GlcNAc,-0.202
same,glycan array binding signal (z-score),GalNAc(a1-3)Gal,-0.215
same,glycan array binding signal (z-score),[11],0.204
same,glycan array binding signal (z-score),[12],-0.213
same,glycan array binding signal (z-score),[13],-0.223
same,glycan array binding signal (z-score),[14],-0.226
same,glycan array binding signal (z-score),[15],-0.208
same,glycan array binding signal (z-score),[16],-0.213
same,glycan array binding signal (z-score),[17],-0.223
